# Assay results as given in PubChem BioAssay (NCATS).
# Results filed as inconclusive are left out. A call without a number means that no potency is given here. The source made the active and inactive calls. Calls follow the shape of the dose curve; as a rule, active = well fitted inhibition curve with a large enough effect; inconclusive = small, poorly fitted or top-dose-only effect; inactive = no such curve, though single readings can be large or run the other way.
# Tested on: Zika virus NS2B-NS3 protease (unlinked complex)
# Test: Primary screen GU Rhodamine qHTS for Zika virus inhibitors: Unlinked NS2B-NS3 protease assay (AID 1347159); also: nearly all actives have a fitted effect of over 60% in size
# Conditions: Recombinant ZIKV NS2B-NS3 protease, Rhodamine110 substrate fluorescence; series mostly up to 107 µM
# In short: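 Noncovalent NS2B hydrophilic domain–NS3 protease domain complex (25 nM) preincubated 15 min at room temperature with compounds (up to 114 microM) in 10 mM Tris-HCl pH 8.0, 0.01% Tween 20; 1.5 microM Rhodamine110 substrate added, fluorescence change over 15 min fitted to Hill equation.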
# Potency is read from the fitted curve at half-maximal effect.
row,SMILES,Potency
1,CC(C)CCC1(O)C(=O)C(C)(C)C(O[C@@H]2O[C@H](CO)[C@@H](O)[C@H](O)[C@H]2O)C(C)(C)C1O (stereo not given in full),35.5 µM (active)
2,CCCC(=O)NCCc1csc(-c2ccc(Cl)cc2)n1,inactive
3,CS(=O)(=O)c1ccc([C@H](CC2CCCC2)C(=O)Nc2nccs2)cc1,inactive
4,c1ccc(N2CCN(CCc3nn[nH]n3)CC2)cc1,inactive
5,C[C@@H]1C(=O)O[C@H](C)[C@H]1CC(=O)[C@](C)(O)[C@H]1CC[C@@]2(O)C3=CC(=O)[C@@H]4C[C@@H](O)[C@@H](O)C[C@]4(C)C3CC[C@]12C (stereo not given in full),inactive
6,CN(C)c1ccc2c(c1)OC(N)=C(C#N)C2c1cccc(C(F)(F)F)c1 (stereo not given),inactive
7,CC(C)[C@@H](CS(=O)(=O)C(C)C)N1C(=O)[C@@](C)(CC(=O)O)C[C@H](c2cccc(Cl)c2)[C@H]1c1ccc(Cl)cc1,28.2 µM (active)
8,Cc1cn(C2C=CC(CO)O2)c(=O)[nH]c1=O (stereo not given),inactive
9,COc1c2c(c(C)c3c1C(=O)OC3)O[C@@]1(C)CCC3(C(C)(C)O)OC(=O)CC[C@]3(C)[C@H]1C2 (stereo not given in full),inactive
10,C=C[C@H]1[C@H](O[C@@H]2O[C@H](CO)[C@@H](O)[C@H](O)[C@H]2O)OC=C(C(=O)OC)[C@H]1CC(=O)O,inactive
11,C[C@@H]1CCN(C(=O)N2CCCC2)C[C@@H]1N(C)c1ncnc2[nH]ccc12,inactive
12,C=C1C(=O)OC2C1CCC(=C)C1CC(OC(C)=O)C(=C)C12 (stereo not given),31.6 µM (active)
13,Cc1nc(Nc2n[nH]c3c2CN(C(=O)NC(CN(C)C)c2ccccc2)C3(C)C)c2sccc2n1 (stereo not given),inactive
14,C[C@H](Oc1ccc(S(C)(=O)=O)cc1C(=O)N1CCN(c2ncc(C(F)(F)F)cc2F)CC1)C(F)(F)F,inactive
15,O=C1Nc2ccccc2C(O)(c2ccccc2)C1O (stereo not given),inactive
16,C=C(C)C1CCC2(C(=O)O[C@@H]3O[C@H](CO[C@@H]4O[C@H](CO)[C@@H](O)[C@H](O)[C@H]4O)[C@@H](O)[C@H](O[C@@H]4O[C@@H](C)[C@H](O)[C@@H](O)[C@H]4O)[C@H]3O)CCC3(C(=O)O)C(CCC4C5(C)CCC(O)C(C)(C)C5CCC43C)C12 (stereo not given in full),inactive
17,OCC(CO[C@@H]1O[C@H](CO)[C@@H](O)[C@H](O)[C@H]1O)c1ccc2c(c1)OCO2 (stereo not given in full),inactive
18,CC(c1ncncc1F)C(O)(Cn1cncn1)c1ccc(F)cc1F (stereo not given),inactive
19,COc1ccc(-c2cnc3ccc(NCc4ccc(S(N)(=O)=O)cc4)nn23)cc1OC,inactive
20,C=C1C(=O)OC2CC(C)=C(C(C)CCCO)C(O)C12 (stereo not given),20 µM (active)

row,SMILES,Potency
1,CC/C=C\CC1C(=O)C=CC1(CCCCCCCC(=O)O)OC(C)=O (stereo not given),7.08 µM (active)
2,CC(=O)OC1C[C@@]2(C)[C@@H](CC[C@@H](C)[C@]23Cc2c(O)cc4c(c2O3)CNC4=O)C(C)(C)[C@@H]1O (stereo not given in full),inactive
3,CC(=O)O[C@@H]1[C@@H](O)[C@H](O[C@H]2CC[C@]34C[C@]35CC[C@]3(C)[C@@H]([C@@]6(C)CC[C@@H](C(C)(C)O)O6)[C@@H](O)C[C@@]3(C)[C@@H]5C[C@H](O[C@@H]3O[C@H](CO)[C@@H](O)[C@H](O)[C@H]3O)[C@H]4C2(C)C)OC[C@H]1O,inactive
4,CC(=O)OC1CC2(C)C3=CCC4(C)C5C(O)C(O)C(C(C)C)C5(C)CCC4(C)C3CCC2C(C)(C)C1OC1OC(CO)C(O)C(O)C1O (stereo not given),inactive
5,O=C(OC[C@@]1(O)CO[C@@H](O[C@H]2[C@H](Oc3ccc(O)cc3)O[C@H](CO)[C@@H](O)[C@@H]2O)[C@@H]1O)c1ccc(O)cc1,inactive
6,CC(=O)c1ccc2c(c1)C(O)C(C(C)(C)O)O2 (stereo not given),inactive
7,O=C(O)c1ccccc1NC(=O)N1CCC(c2ccccc2C(F)(F)F)CC1,22.4 µM (active)
8,CC/C=C\[C@H](O)[C@H](O)C1=C(C)C(=O)[C@]2(O1)C(=O)N[C@@](OC)(C(=O)c1ccccc1)[C@@H]2O,inactive
9,COc1cc(/C=C/C(=O)OC[C@H]2O[C@@](CO)(O[C@H]3O[C@H](CO)[C@@H](O)[C@H](O)[C@H]3O)[C@@H](OC(=O)/C=C/c3ccc(O)c(OC)c3)[C@@H]2O)ccc1O,inactive
10,Cc1cccc(S(=O)(=O)N2CCC[C@@H]2CCN2CCC(C)CC2)c1,inactive
11,COC1C(=O)CCC2(CO2)C1(O)C1(C)OC1CC=C(C)C (stereo not given),44.7 µM (active)
12,COc1ccc(N2CCOCC2)c2sc(NC(=O)N3CCC(C)(O)CC3)nc12,inactive
13,N#Cc1ccc2[nH]cc(CCCCN3CCN(c4ccc5oc(C(N)=O)cc5c4)CC3)c2c1,inactive
14,O=C1NC(Cc2c[nH]c3ccccc23)C(=O)NC1Cc1c[nH]c2ccccc12 (stereo not given),inactive
15,Cc1ccc(NC(=O)c2ccc(CN3CC[C@H](N(C)C)C3)c(C(F)(F)F)c2)cc1Nc1nccc(-c2cncnc2)n1,inactive
16,COC(=O)c1c(C)cc(OC(=O)c2c(C)cc(OC)cc2OC)cc1O[C@@H]1O[C@H](CO)[C@@H](O)[C@H](O)[C@H]1O,inactive
17,C=C1CCC2C(C)(C)C(O)CCC2(C)C1CCC(C)CCO (stereo not given),7.08 µM (active)
18,CC1(C)[C@@H](O)CC[C@]2(C)[C@H]3CC=C4[C@@H]5C[C@](C)(C(=O)O)CC[C@]5(C)CC[C@@]4(C)[C@]3(C)CC[C@@H]12,7.08 µM (active)
19,C[C@H](C/C=C/C(C)(C)O)[C@H]1CC[C@@]2(C)[C@@H]3[C@@H](O[C@@H]4O[C@H](CO)[C@@H](O)[C@H](O)[C@H]4O)C=C4C(CC[C@H](O)C4(C)C)[C@]3(C=O)CC[C@]12C (stereo not given in full),inactive
20,COc1cc2ncnc(N3CCC(Oc4cnc5ccccc5n4)C3)c2cc1OC (stereo not given),inactive
